Assay outcomes from PubChem BioAssay.
An excerpt weighted towards active compounds, which were near 19% of everything screened.
TDP1 inh – inhibitors of human tyrosyl-DNA phosphodiesterase TDP1. Q9NUW8. recombinant TDP1, AlphaScreen DNA substrate cleavage. Potency, µM (highest dose often 130 µM), actives largely listed as inhibitors. actives 0.28% (n = 350,000); further: nearly all actives have a fitted effect of over 40% in size
Target sequence (Q9NUW8 whole entry, looked up): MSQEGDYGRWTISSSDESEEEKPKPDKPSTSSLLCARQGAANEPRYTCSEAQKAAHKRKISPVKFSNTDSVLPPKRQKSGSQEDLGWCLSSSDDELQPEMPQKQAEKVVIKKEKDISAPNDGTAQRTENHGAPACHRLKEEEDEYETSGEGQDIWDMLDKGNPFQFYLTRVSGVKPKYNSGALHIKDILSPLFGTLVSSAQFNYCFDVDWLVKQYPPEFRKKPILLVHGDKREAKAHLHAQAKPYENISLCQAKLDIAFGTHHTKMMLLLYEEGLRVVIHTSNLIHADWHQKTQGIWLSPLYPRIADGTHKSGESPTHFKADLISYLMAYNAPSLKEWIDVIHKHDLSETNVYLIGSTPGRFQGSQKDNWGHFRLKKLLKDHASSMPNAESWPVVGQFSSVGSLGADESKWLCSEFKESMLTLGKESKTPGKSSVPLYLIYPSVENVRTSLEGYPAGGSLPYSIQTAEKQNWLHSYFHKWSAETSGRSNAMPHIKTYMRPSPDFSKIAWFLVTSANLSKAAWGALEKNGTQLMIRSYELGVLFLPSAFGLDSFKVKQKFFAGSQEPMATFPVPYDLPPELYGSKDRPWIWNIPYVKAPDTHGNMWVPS
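Here, a 5' biotin and 3' phosphotyrosine-FITC DNA oligonucleotide reports Tdp1 activity: intact substrate bridges AlphaScreen beads, while cleavage leaves a 3' phosphate and drops signal. All incubations at room temperature.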
HepG2 viability – counter-screen for TGF-b inhibitors: cytotoxicity in HepG2 cells; HepG2 CAGA-GFP viability, ATP luminescence, 18 h; Potency, µM (titrated, usually from 46.1 µM), most hits filed as cytotoxic; actives 0.76% (n = 410,000)
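CellTiter-Glo luminescence gave cytotoxicity after 18 hours at 37 degrees C. The cells were HepG2 CAGA-GFP in 1% FBS DMEM, stimulated with 500 pg/mL TGF-beta after compound addition. %Activity was normalised to no-cell wells (complete cell-killing) and DMSO (no toxicity), and curves were fitted and classified.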
TDP1 cell CPT – DT40-hTDP1 cell growth loss with CPT | chicken DT40 Tdp1-/-;hTDP1 cells + 20 nM CPT, ATP luminescence, 48 h | Potency, µM (titrated, usually from 46.2 µM), hits mostly inhibitors | actives 12% (n = 420,000) | AID 686979; further: nearly all actives have a fitted effect of over 55% in size
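Chicken DT40 Tdp1-/- cells stably complemented with human TDP1 were seeded at 400 cells/well in medium containing 20 nM camptothecin, exposed to pin-transferred compounds, and grown at 37 °C for at least 48 hr. Viability was read as ATP luminescence.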
TGFb SMAD3 inh – inhibitors of TGF-b signaling. AID 588855. Potency, µM (doses to about 46.1 µM), usual class: inhibitors. HepG2 CAGA-GFP TGF-b/SMAD3 reporter, GFP fluorescence, 18 h; TGF-beta stimulated, 500 pg/mL final. actives 1.2% (n = 410,000); further: nearly all actives have a fitted effect of over 65% in size
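Using HEPG2 CAGA-GFP reporter cells at 1000 cells/well, we pinned test compounds, stimulated with recombinant TGF-beta (500 pg/mL final) and measured total well GFP after 18 h.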
DT40 TDP1 no CPT – qHTS for Inhibitors of human tyrosyl-DNA phosphodiesterase 1 (TDP1): qHTS in cells in absence of CPT; DT40 Tdp1-/- hTDP1 cells, no CPT, ATP luminescence, 48 h; Potency, µM (titrated, usually from 46.2 µM), most hits filed as inhibitors; actives 15% (n = 420,000); AID 686978, 2013; further: nearly all actives have a fitted effect of over 55% in size
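Compound effects on proliferation are scored in DT40 Tdp1-/-;hTDP1 cells in the absence of CPT. ATP levels (CellTiter-Glo luminescence) are recorded after a ≥48 hr, 37 °C incubation.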
IL1B secr inh – inhibitors of inflammasome signaling (IL-1 beta secretion). THP-1 LPS/ATP IL-1B secretion, AlphaLISA, 16 h; active compounds read low. activity change, % at 57.5 µM. actives 4.7% (n = 360,000). AID 743279; in the data active means activity change below about -50%; inconclusive means mostly about -30% to -49%
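Secreted IL-1B measured by AlphaLISA bead assay after 16 h compound exposure of THP-1 cells; compounds (final up to 57.5 uM) added 1 h before LPS (250 ng/mL) and ATP (1.25 mM) stimulation; lower signal means less secretion.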
Each line names hits and unclear results; the compound was inactive in the other large screens. Unless noted, the call rests on the fitted dose curve; in most records, active means well fitted curve in the direction sought with a large enough effect; inconclusive means small, poorly fitted or top-dose-only effect, or another doubt; inactive means no such curve, though single readings can be large; an effect the other way counts as inactive or inconclusive.

COC(=O)c1ccc(Nc2nc(-c3ccncc3)nc3ccccc23)cc1	none (no result: TDP1 inh)
CCOC(=O)N1CCC(NS(=O)(=O)c2ccc3c(c2)OCC(=O)N3)CC1	TDP1 cell CPT inconclusive
COc1ccc(N2CCN(C(=O)c3cc4c(s3)-c3ccccc3OC4)CC2)cc1	none
COc1ccccc1-n1cnc(N)c1C(=O)c1ccccc1	TDP1 cell CPT 9.2µM, DT40 TDP1 no CPT 8.2µM
Cc1ccc(-c2nnn(CC(=O)N(c3cccc(F)c3)C(C(=O)NC3CCCC3)c3ccncc3)n2)o1 (stereo not drawn)	none (no result: TDP1 inh)
Cc1ccc(Cl)cc1NC(=O)Nc1nnc(N(C)Cc2ccccc2)s1	TDP1 cell CPT 21µM, DT40 TDP1 no CPT 23µM (no result: IL1B secr inh)
Cc1cccc(NC(=O)C2CCCN(S(=O)(=O)c3cccc4nonc34)C2)c1C (stereo not drawn)	TDP1 cell CPT inconclusive, DT40 TDP1 no CPT inconclusive (no result: IL1B secr inh)
O=C(c1ccoc1)N1CCN(c2cc(-c3cccc(F)c3)nc3cc(-c4cccc(Cl)c4)nn23)CC1	TDP1 cell CPT 7.3µM, DT40 TDP1 no CPT 4.6µM (no result: TDP1 inh)
C/C=C/Cn1c(SC)nc2c1c(=O)[nH]c(=O)n2C	DT40 TDP1 no CPT inconclusive
CCOC(=O)/C(C#N)=C/c1c[nH]c2ccccc12	TGFb SMAD3 inh inconclusive
COCCN(Cc1cc2cc3c(cc2nc1Cl)OCO3)C(=O)Nc1ccccc1OC	TDP1 cell CPT 16µM, DT40 TDP1 no CPT 23µM
COc1cccc(CNC(=O)CSC2=Nc3ccccc3N=C(c3ccc(F)cc3)C2)c1	TDP1 cell CPT 20.6µM, DT40 TDP1 no CPT inconclusive (no result: IL1B secr inh)
CCN(CC)CCNC(=O)c1ccc(N2CCCCC2)c(NS(=O)(=O)c2ccc(C)cc2)c1	TDP1 cell CPT 25.9µM, DT40 TDP1 no CPT 20.6µM
COc1ccc(CN(C)C(=O)c2ccc(NS(=O)(=O)c3ccccc3)cc2)c(OC)c1	TDP1 cell CPT inconclusive, DT40 TDP1 no CPT inconclusive
CC(C)C[C@H]1CNC(=S)N1C[C@H]1CCCN1C[C@H](CC(C)C)N1C[C@H](Cc2ccc(O)cc2)N(CC2CCCCC2)C1=S	TDP1 cell CPT 10.3µM, DT40 TDP1 no CPT 13µM, IL1B secr inh -61.9 (no result: TDP1 inh, HepG2 viability, TGFb SMAD3 inh)
COc1ccc(C(C[N+](=O)[O-])c2c(-c3ccccc3)cc3ccccn23)cc1 (stereo not drawn)	TDP1 cell CPT 23µM, DT40 TDP1 no CPT 18µM
CC(Sc1nnnn1-c1ccc(O)cc1)C(=O)NNC(=O)c1ccc(F)cc1 (stereo not drawn)	DT40 TDP1 no CPT inconclusive
COc1ccccc1OCc1ccc(C(=O)c2ccccc2)cc1	DT40 TDP1 no CPT inconclusive, IL1B secr inh inconclusive (no result: TDP1 inh)
C/C=C(\C)C(=O)OC1[C@H](OC(C)=O)C2(CO)C(CC1(C)C)C1=CCC3C4(C)CCC(O[C@@H]5O[C@H](C(=O)O)[C@@H](O[C@@H]6O[C@H](CO)[C@@H](O)[C@H](O)[C@H]6O)[C@H](O)[C@H]5O[C@H]5O[C@H](CO)[C@@H](O)[C@H](O)[C@H]5O)[C@](C)(CO)C4CCC3(C)[C@]1(C)C[C@H]2O (stereo partly drawn)	TDP1 cell CPT 12µM, TGFb SMAD3 inh 4.5µM, DT40 TDP1 no CPT 15µM, IL1B secr inh -105 (no result: TDP1 inh)
O=C(COc1ccc(F)cc1)Nc1ccc2nc(SCC(=O)N3CCCC3)sc2c1	TDP1 cell CPT 11.6µM, DT40 TDP1 no CPT 23.1µM (no result: TDP1 inh, IL1B secr inh)
CC(Nc1oc(-c2ccccc2)nc1-c1ccc(C(F)(F)F)cc1)c1ccccc1 (stereo not drawn)	none (no result: HepG2 viability, TDP1 cell CPT, TGFb SMAD3 inh, DT40 TDP1 no CPT, IL1B secr inh)
CCS(=O)(=O)c1ccc(-c2csc(-c3ccc(Cl)cc3)n2)c(Cl)c1Cl	TDP1 cell CPT inconclusive, DT40 TDP1 no CPT inconclusive
CC1(C)Cc2ccccc2-c2nnc(-c3ccco3)n21	none
